The labels stand for the following.
T1: USP38, Q8NB14
T1 chain: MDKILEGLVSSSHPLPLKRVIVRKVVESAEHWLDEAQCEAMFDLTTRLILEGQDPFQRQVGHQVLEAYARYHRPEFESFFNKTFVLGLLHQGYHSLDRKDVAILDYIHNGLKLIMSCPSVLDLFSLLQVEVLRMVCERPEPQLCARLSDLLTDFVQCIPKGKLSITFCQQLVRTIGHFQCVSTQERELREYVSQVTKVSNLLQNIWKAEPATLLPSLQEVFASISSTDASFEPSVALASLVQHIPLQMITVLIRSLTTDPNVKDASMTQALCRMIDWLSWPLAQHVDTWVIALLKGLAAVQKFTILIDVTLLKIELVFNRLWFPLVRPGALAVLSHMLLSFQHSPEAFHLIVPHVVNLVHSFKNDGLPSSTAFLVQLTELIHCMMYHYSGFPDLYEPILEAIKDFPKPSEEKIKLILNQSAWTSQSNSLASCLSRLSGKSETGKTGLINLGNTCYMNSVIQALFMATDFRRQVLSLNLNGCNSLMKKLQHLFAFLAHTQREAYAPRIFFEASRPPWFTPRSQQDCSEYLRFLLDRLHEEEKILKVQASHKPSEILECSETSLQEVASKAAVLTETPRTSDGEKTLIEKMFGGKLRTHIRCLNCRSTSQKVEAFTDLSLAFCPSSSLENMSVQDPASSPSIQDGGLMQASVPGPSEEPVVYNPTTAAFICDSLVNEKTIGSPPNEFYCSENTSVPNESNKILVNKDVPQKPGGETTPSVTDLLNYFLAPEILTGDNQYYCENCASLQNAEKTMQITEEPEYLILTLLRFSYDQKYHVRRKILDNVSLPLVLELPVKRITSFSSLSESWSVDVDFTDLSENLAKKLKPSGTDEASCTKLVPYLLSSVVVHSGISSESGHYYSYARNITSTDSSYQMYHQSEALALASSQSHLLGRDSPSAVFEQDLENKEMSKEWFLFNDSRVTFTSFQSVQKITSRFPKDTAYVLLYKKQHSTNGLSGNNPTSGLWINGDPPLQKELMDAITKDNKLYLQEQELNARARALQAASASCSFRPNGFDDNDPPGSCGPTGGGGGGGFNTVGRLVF

B1: usp_38_diff_out_1_162_43 (protein)
chain: DVEKVLEQAKELLEKAEKKIKEAEKALKEGKLEEAEKYLDEAWELLGQLAKLLREARRLRRELDPERQAEVTKKLKELNEKANKLIDKLTKLEEEVFLKK
B2: usp_38_diff_out_1_153_33 (protein)
chain: SKLEELKARVEALTAEAKALEKEAKALIESGKATREKVDALADRLGALAVELRELRSEAAESGEYYKELKPLFDEANAALDAAVDALEKLGRLVFEKEAE
B3: usp_38_diff_out_1_153_22 (protein)
chain: MKEEELEKKVEEIKKKAKELLKEAKKLLESGKATREEVDKLADELGKLAVELRELRSEAAEDEEVYKKLKEKFKEAEKALNEAVDALNEAARRVFLKEAE
B4: usp_38_diff_out_1_153_29 (protein)
chain: SELEELKARVEKITKEAEALKKEAEKLIADGTATREKVDALADKLGALAVELREIKSKAAESGEYYKKLKPLFDKAEAALNEAVDALNRAATLVFEREAA
B5: usp_38_diff_out_1_153_26 (protein)
chain: SELEKLEKEIKKITEEAKKLKEEAEKLIEDGTATREKVDELADRLGKLAVELREIRSKAAESGDYYKKLKPLFEEAEKALNEAVDALNKAGTLVFEKEAE
B6: usp_38_diff_out_1_153_21 (protein)
chain: SELEELKKELEEILEEAKKLKEEIEKLIKEGKMTLEKVDKLADELGRLSKRFREIRSKAAENPEYYEKLKELFKETEEELNKAVDALNEAGRLVFLKEAE
B7: usp_38_diff_out_1_153_20 (protein)
chain: SRLEELRKELEEILEEAKRLRDEIERLIAEGRMTRELVDRYADRLGELAARFREIRAELADDPEAYKELRPLLKETQAALDAAVDALERAGRLVFLREAE
B8: usp_38_diff_out_1_162_39 (protein)
chain: RLEELLEEARRAIEEARRLLEEAERAFKAGDLEEARRLLDRAADALGRAAQLLREARRLMRDLPPEEREKVREELDRLEEELDRLIDRYTELATRVFLAE
B9: usp_38_diff_out_1_147_13 (protein)
chain: SAADEADREAEAEAREKLRRFAWESLEELEKNRDKLSLDRLTIGAGGLLVVALELGDEELLLRVAALLLEDPEVLARVRARLSPEERARLEAAVARVRAA
B10: usp_38_diff_out_1_153_17 (protein)
chain: SRLEELKKRLEEILEEAKRLKEEIERLIAEGTMTREKVDEYADRLGKLAVEFREIRAEAAEDPEIYKELKELFKETEKALNEAVDALERAGRLVFLREAE
B11: usp_38_diff_out_1_153_30 (protein)
chain: SELEELEKEIKKITEEAKKLKKEAEELIKSGKATREKVDKLADELGKLAVRLREIRSKAAESGDYYKKLKPLFKEAEKALNEAVDALEKAGRLVFEKEAE
B12: usp_38_diff_out_1_153_35 (protein)
chain: SELDKLKAELADITAKANALKKEIEAAIKAGTMTREKVDAAWDELGALAKRLAEIRSKAAENPELYPKLKADIDAANAALDAAIDALNEAATKVFLKEAE
B13: usp_38_diff_out_1_153_31 (protein)
chain: SELEELRERIERLTREARELEREARELIESGEATREKVDELADRLGRLAVELRELRSKAAESGEYYKELKPLFEEAEEALNRAVDALNEAGRLVFEREAE
B14: usp_38_diff_out_1_162_40 (protein)
chain: ELEEVLREAREAIERARELLERAKEALEEGRLEEAERLLDEAADELGRAARLLREARRLLRELPPEEREKYREELEKLERELRELIDEYTELAREVFLRR
B15: usp_38_diff_out_1_153_23 (protein)
chain: MKEEELRKRLEEIKKKAEELKKEAEALLKSGNATREKVDALADKLGALAVELRELKALAAQDPEVYKALKPLFKETEKALNEAVDALNEAARQVFLKEAE
B16: usp_38_diff_out_1_153_34 (protein)
chain: SRLEELRKRVEEITKRAKELKKRAEELIESGEATLEKVDELADELGRLAVELREVRSEAAEDGDYYRELKPLFDEAEKALNEAVDALNEAGRLVFLKEAE
B17: usp_38_diff_out_1_162_41 (protein)
chain: DIEKVLEQAQKALEEAEKLLKEAEKALKEGDLEEAEKYIRKAWDKLGQLAQLLREARRLLRELSPEERKKYREQLDKLEAKADELIDRLVKLEKEVFLKK
B18: usp_38_diff_out_1_153_19 (protein)
chain: SELEELKKELEKIKEEAKKLKEEIEKLIKEGKMTREKVDEYADKLGELAKRFREIRSKLAQNPEAYKELKELLKETEKELNEAVDALNEAGRLVFLKEAE
B19: usp_38_diff_out_1_153_18 (protein)
chain: SRLDELRARLERILAEARELKAEIKALIEAGTMTREKVEEYADRLAALAAEFREIRAEAAEDPAAYAALRPLFRETQAALDEAVDALEEAGRLVFEREAE
B20: usp_38_diff_out_1_162_37 (protein)
chain: RAEELLERLREHTERLRRLVEEAKRRLDTLSAEELRAMADELADAIAETDELIREARRLMVDLDPERREEARRAIEEARRAADEAVEVYEQLVLRSIELE
B21: usp_38_diff_out_1_153_32 (protein)
chain: SELEELKKKVEEITKKAKELKKEAEKLIADGTATLEKVDALADELGALAVELREIRSKAAESGDYYKKLKPLFDEANAALNEAVDALNRAGTLVFEREAE
B22: usp_38_diff_out_1_162_42 (protein)
chain: KLEELLEQAKRALAEAEELLERAEEALAAGRLEEARRYLDRAWDALGRLAQLLREARRLLRELSPEEREKARKQLKELEARADELIDRLVELEREVFLRE
B23: usp_38_diff_out_1_153_36 (protein)
chain: SELDELKARLDAITAEANALKAEINAAIEAGTMTREQVDAAWDRLGALAKELAEIRAKAAEKPELYPQLKPAIDAATAALNAAIDALNEAARLVFLREAE
B24: usp_38_diff_out_1_101_9 (protein)
chain: MEAELAAAKAAFDAAAAALLKAAEDALAKIKAEGTPEQAAEMERHLAAIKSFIADSRKTLEEIAEQDKEAAIEFANAATTVLNILTAEVKEETARLLAKA
B25: usp_38_diff_out_1_153_24 (protein)
chain: VKLEELKKRVEEITKRAKELKKEAEELLKSGNATREEVDRLADELGRLAVELRELRSIAAEDEEVYKALKPLFKEANEALDEAVDALNEAGRRVFLKEAE
B26: usp_38_diff_out_1_153_25 (protein)
chain: SELEELKKKVEEIKKEAEKLKKEAEELIKSGEATREKVEELADKLGKLSVELREIRSKAAESGEYYKELKPLFKEAEEALNEAVDALEKAAREVFLKEAE
B27: usp_38_diff_out_1_153_16 (protein)
chain: SELEKMKEELEKILEEAKKLKEEIEKLIKEGKMTREKVDKYADELAELAKRFRELRSKAAENPEYYKELKELFKETLKALNEAVDALTKAAEQVFLKEAE
B28: usp_38_diff_out_1_153_28 (protein)
chain: SKLEELKKRVEEITKEAKELKKEAEKLIKSGKATLEKVEELADKLGKLSVELREIRSEAAEDEEYYKELKPLFKEAEKALNEAVDALEKAGRLVFEKMAE
B29: usp_38_diff_out_1_147_15 (protein)
chain: SPADEADAEAEAEARERLREFARESLDELEANRDRLSLDRRVTQAGGLFTIAVELGDRELLLRVAALLLEDPEALAAVRARLSPEERAALEAAVAEVRAA
B30: usp_38_diff_out_1_162_38 (protein)
chain: ELEELLKEAEEAIERARELLERAEEAFAAGDLETAERLLREAADELGRAAQLLREARRLLRELPPEEREKYRERLEELERELDELIDRYTALATEVFLAR
B31: usp_38_diff_out_1_147_14 (protein)
chain: SAADEADAAAQAEIDERLRRFARESLDDFEANRDRYSPDRATVALGGLITTAIELGDRELLLRAAALLLKDPAVRAAVLARLDPAARAAFEEAEAEVRAA
B32: usp_38_diff_out_1_153_27 (protein)
chain: SELEELKKKIEEITKEAEKLKKEAEKLIKDGTATREKVDELADKLGKLAVELREIRSKAAESGEYYKKLKPLFKKAEKALNEAVDALNKAATLVFEKEAE

The target of the experiment is T1, USP38, Q8NB14. Description: median log2 fold change of GCK-ALFA target abundance (FLAG IP / Myc IP barcode read proportion) (log2 ratio); each designed protein is fused to an ALFA-tag nanobody in HEK293 cells to bring the named protein to FLAG-tagged glucokinase (GCK); Myc marks an untargeted standard; higher = target protein stabilised (more abundant). To be noted: target protein: 3xFLAG-MCP-GCK-ALFA reporter; HEK293 landing pad (RPLP). The gist of the method: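 Binders fused to an ALFA nanobody were recombined as a library into HEK293 landing-pad cells, which were induced with 2 μg mL^−1 doxycycline and then transfected to express a FLAG-tagged target and a Myc-tagged standard. After 48 h, circular RNA barcodes recovered by anti-FLAG and anti-Myc immunoprecipitation of lysates were reverse transcribed, amplified and sequenced. Each binder's target abundance is the median log2 ratio of FLAG to Myc barcode read proportions, from barcodes present at ≥10^−7 in both replicates, binders carrying ≥3 barcodes per replicate, a 10^−6 pseudocount and pooled replicates.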
On to B1, for which the “median log2 fold change” value is -1.34.
As for B2, the “median log2 fold change” value came out at 0.179.
In the case of B3, the “median log2 fold change” value was 0.146.
Regarding B4, the “median log2 fold change” value is -0.161.
As to B5, the “median log2 fold change” value stood at 0.457.
Turning to B6, the “median log2 fold change” value is 0.358.
Turning to B7, the “median log2 fold change” value was -0.0906.
B8: the “median log2 fold change” value worked out at 0.185.
With B9, the “median log2 fold change” value is -1.17.
Regarding B10, the “median log2 fold change” value was -0.168.
On to B11, for which the “median log2 fold change” value was -0.0674.
As to B12, the “median log2 fold change” value is 0.136.
As to B13, the “median log2 fold change” value is 0.15.
B14: the “median log2 fold change” value is -0.209.
Turning to B15, the “median log2 fold change” value was found to be 0.0874.
With B16 the figure was 0.122.
As for B17, the “median log2 fold change” value was -0.214.
Consider B18, for which the “median log2 fold change” value was -0.00147.
For B19 the value was 0.0475; for B20, 0.216.
Regarding B21, the “median log2 fold change” value was -0.165.
Take B22: the “median log2 fold change” value was -0.0981.
Take B23: the “median log2 fold change” value was 0.22.
As to B24, the “median log2 fold change” value was -0.957.
On to B25, for which the “median log2 fold change” value is 0.085.
For the molecule B26, the “median log2 fold change” value was -0.027.
Turning to B27, the “median log2 fold change” value is -0.51.
For B28 the value was -0.31.
Consider B29, for which the “median log2 fold change” value is 0.0346.
With B30, the “median log2 fold change” value amounted to 0.219.
For the molecule B31, the “median log2 fold change” value was determined as 0.247.
As to B32, the “median log2 fold change” value was determined as 0.0209.
